# Source: PubChem BioAssay (NCATS)
# Results filed as inconclusive are left out. Entries that show only a call come without a potency. Activity calls are given as the source filed them. Calls follow the shape of the dose curve; as a rule, active = well fitted curve in the direction sought with a large enough effect; inconclusive = small, poorly fitted or top-dose-only effect, or another doubt; inactive = no such curve, though single readings can be large; an effect the other way counts as inactive or inconclusive.
# How the values were obtained:
# [1] = target: Muscarinic acetylcholine receptor M1 (Rattus norvegicus) (UniProt P08482); test: qHTS Assay for Antagonists of Acetylcholine Muscarinic M1 Receptor: Kinetic Measurement of Intracellular Calcium Response (AID 943); also: nearly all actives have a fitted effect of over 75% in size; also: potency is read from the fitted curve at half-maximal effect
# Muscarinic acetylcholine receptor M1 (Rattus norvegicus), sequence (P08482 whole entry, looked up): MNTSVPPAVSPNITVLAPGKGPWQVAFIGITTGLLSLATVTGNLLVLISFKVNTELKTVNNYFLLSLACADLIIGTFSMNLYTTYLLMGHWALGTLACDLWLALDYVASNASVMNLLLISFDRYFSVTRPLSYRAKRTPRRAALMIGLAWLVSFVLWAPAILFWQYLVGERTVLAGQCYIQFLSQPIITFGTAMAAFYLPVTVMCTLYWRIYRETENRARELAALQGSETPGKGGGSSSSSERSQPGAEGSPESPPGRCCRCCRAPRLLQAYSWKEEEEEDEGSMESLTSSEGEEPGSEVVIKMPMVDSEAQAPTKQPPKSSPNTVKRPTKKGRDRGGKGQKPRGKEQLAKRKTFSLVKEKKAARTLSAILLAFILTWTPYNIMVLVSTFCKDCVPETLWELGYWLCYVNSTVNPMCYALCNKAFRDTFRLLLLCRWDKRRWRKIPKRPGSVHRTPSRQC
# Method in brief: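 Antagonism is measured as inhibition of the carbachol-evoked calcium rise in CHO cells transfected with rat M1. Cells are dye-loaded, exposed to compound for 10 min, then stimulated with 100 nM carbachol (EC80).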
# [2] = target: ATP-dependent 6-phosphofructokinase (Trypanosoma brucei brucei) (UniProt O15648); test: qHTS Assay to Find Inhibitors of T. brucei phosphofructokinase: hit validation (AID 492961);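 also: luminescence reports ADP formed as PFK phosphorylates fructose-6-phosphate with ATP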
# ATP-dependent 6-phosphofructokinase (Trypanosoma brucei brucei), sequence (O15648 whole entry, looked up): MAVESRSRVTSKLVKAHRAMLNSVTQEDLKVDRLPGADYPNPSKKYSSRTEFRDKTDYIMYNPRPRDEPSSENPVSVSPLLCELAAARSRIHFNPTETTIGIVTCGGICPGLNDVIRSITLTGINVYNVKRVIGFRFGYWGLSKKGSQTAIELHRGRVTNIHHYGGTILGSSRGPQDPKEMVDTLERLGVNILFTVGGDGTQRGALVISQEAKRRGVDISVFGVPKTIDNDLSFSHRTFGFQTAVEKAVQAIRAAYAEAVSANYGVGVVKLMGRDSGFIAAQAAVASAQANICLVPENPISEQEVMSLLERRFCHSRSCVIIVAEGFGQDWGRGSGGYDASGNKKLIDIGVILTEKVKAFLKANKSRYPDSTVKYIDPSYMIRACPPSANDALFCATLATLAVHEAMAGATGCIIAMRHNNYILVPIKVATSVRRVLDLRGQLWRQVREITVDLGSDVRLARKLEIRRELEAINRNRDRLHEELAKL
# Method in brief: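 Percent activity derived from corrected luminescence, normalized between 0x and 1x enzyme controls, then fitted to concentration-response curves. Conditions: 1.25 nM PFK, 0.1 mM ATP, 0.5 mM F6P, 45 min RT.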
# 3D7 = test: qHTS profiling for inhibitors of Plasmodium falciparum proliferation (AID 504749); also: nearly all actives have a fitted effect of over 60% in size; also: potency is read from the fitted curve at half-maximal effect; conditions: P. falciparum in erythrocytes, SYBR Green DNA, 72 h; series mostly up to 28.7 µM
# Method in brief: (§1)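 Quantitative HTS: compounds pinned into medium, infected erythrocytes added (0.3% parasitemia, 2.5% hematocrit), 72 h culture at 37 C under 5% CO2. Saponin/Triton lysis with SYBR Green I, overnight RT, then fluorescence read.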
# 7G8 = test: as above; conditions: P. falciparum in erythrocytes, SYBR Green DNA, 72 h; series mostly up to 28.7 µM
# Method in brief: as §1
# AA1029 = test: as above; conditions: P. falciparum in erythrocytes, SYBR Green DNA, 72 h; series mostly up to 28.7 µM
# Method in brief: as §1
# CP185 = test: as above; conditions: P. falciparum in erythrocytes, SYBR Green DNA, 72 h; series mostly up to 28.7 µM
# Method in brief: as §1
# CP238 = test: as above; conditions: P. falciparum in erythrocytes, SYBR Green DNA, 72 h; series mostly up to 28.7 µM
# Method in brief: as §1
# CP247 = test: as above; conditions: P. falciparum in erythrocytes, SYBR Green DNA, 72 h; series mostly up to 28.7 µM
# Method in brief: as §1
# CP260 = test: as above; conditions: P. falciparum in erythrocytes, SYBR Green DNA, 72 h; series mostly up to 28.7 µM
# Method in brief: as §1
# CP305 = test: as above; conditions: P. falciparum in erythrocytes, SYBR Green DNA, 72 h; series mostly up to 28.7 µM
# Method in brief: as §1
# FAB9 = test: as above; conditions: P. falciparum in erythrocytes, SYBR Green DNA, 72 h; series mostly up to 28.7 µM
# Method in brief: as §1
# HB3 = test: as above; conditions: P. falciparum in erythrocytes, SYBR Green DNA, 72 h; series mostly up to 28.7 µM
# Method in brief: as §1
# ICS = test: as above; conditions: P. falciparum in erythrocytes, SYBR Green DNA, 72 h; series mostly up to 28.7 µM
# Method in brief: as §1
# JCK = test: as above; conditions: P. falciparum in erythrocytes, SYBR Green DNA, 72 h; series mostly up to 28.7 µM
# Method in brief: as §1
# N140 = test: as above; conditions: P. falciparum in erythrocytes, SYBR Green DNA, 72 h; series mostly up to 28.7 µM
# Method in brief: as §1
# P93_24 = test: as above; conditions: P. falciparum in erythrocytes, SYBR Green DNA, 72 h; series mostly up to 28.7 µM
# Method in brief: as §1
# P94_40 = test: as above; conditions: P. falciparum in erythrocytes, SYBR Green DNA, 72 h; series mostly up to 28.7 µM
# Method in brief: as §1
# PAD = test: as above; conditions: P. falciparum in erythrocytes, SYBR Green DNA, 72 h; series mostly up to 28.7 µM
# Method in brief: as §1
# TAB109 = test: as above; conditions: P. falciparum in erythrocytes, SYBR Green DNA, 72 h; series mostly up to 28.7 µM
# Method in brief: as §1
# [3] = target: Cytochrome P450 3A4 (Homo sapiens) (UniProt P08684); test: qHTS Assay for Activators of Cytochrome P450 3A4 (AID 885); also: nearly all actives have a fitted effect of over 65% in size
# Cytochrome P450 3A4 (Homo sapiens), sequence (P08684 whole entry, looked up): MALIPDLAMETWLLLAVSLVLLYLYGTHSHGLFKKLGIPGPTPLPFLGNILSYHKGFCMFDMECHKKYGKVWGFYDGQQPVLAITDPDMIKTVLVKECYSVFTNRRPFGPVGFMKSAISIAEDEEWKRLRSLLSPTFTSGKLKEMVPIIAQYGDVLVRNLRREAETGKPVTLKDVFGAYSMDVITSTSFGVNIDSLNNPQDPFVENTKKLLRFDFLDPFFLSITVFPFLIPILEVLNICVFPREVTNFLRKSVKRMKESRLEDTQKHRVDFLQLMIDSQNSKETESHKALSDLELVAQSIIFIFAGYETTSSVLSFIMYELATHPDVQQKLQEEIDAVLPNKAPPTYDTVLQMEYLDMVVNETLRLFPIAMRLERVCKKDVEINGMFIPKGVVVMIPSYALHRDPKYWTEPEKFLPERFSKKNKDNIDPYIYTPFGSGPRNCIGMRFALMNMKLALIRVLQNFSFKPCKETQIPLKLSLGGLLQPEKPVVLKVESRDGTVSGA
# Method in brief: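 Luminescent readout of luciferin formed from 25 uM Luciferin-PPXE (KM level) by 20 nM CYP3A4 in 200 mM KPO4, with 60 min NADPH-driven reaction at room temperature after 10 min compound exposure. Ketoconazole (57 uM) defined 100% inhibition.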
compound,measurement,setting,value
CC(=O)NCCc1ccc(O)c(O)c1,Potency,[1],inactive
CC(C)C[C@H]1C(=O)N2CCCC2[C@]2(O)O[C@](NC(=O)[C@@H]3C=C4c5cccc6[nH]c(Br)c(c56)C[C@H]4N(C)C3)(C(C)C)C(=O)N12 (stereo partly drawn),outcome,[2],inactive
same,Potency,3D7,3.98 µM (active)
same,Potency,7G8,0.708 µM (active)
same,Potency,AA1029,3.55 µM (active)
same,Potency,CP185,11.2 µM (active)
same,Potency,CP238,10 µM (active)
same,Potency,CP247,8.91 µM (active)
same,Potency,CP260,1.58 µM (active)
same,Potency,CP305,10.7 µM (active)
same,Potency,FAB9,8.91 µM (active)
same,Potency,HB3,2.82 µM (active)
same,Potency,ICS,0.708 µM (active)
same,Potency,JCK,10 µM (active)
same,Potency,N140,3.16 µM (active)
same,Potency,P93_24,2.82 µM (active)
same,Potency,P94_40,2.82 µM (active)
same,Potency,PAD,3.98 µM (active)
same,Potency,TAB109,5.62 µM (active)
COc1ccc(CCNC[C@@H](O)c2ccc(O)cc2)cc1OC,outcome,[2],inactive
same,Potency,3D7,inactive
same,Potency,7G8,inactive
same,Potency,AA1029,inactive
same,Potency,CP185,inactive
same,Potency,CP238,inactive
same,Potency,CP247,inactive
same,Potency,CP260,inactive
same,Potency,CP305,inactive
same,Potency,FAB9,inactive
same,Potency,HB3,inactive
same,Potency,ICS,inactive
same,Potency,JCK,inactive
same,Potency,N140,inactive
same,Potency,P93_24,inactive
same,Potency,P94_40,inactive
same,Potency,PAD,inactive
same,Potency,TAB109,inactive
CC(C)(C)[C@]1(O)CCN2CC3c4ccccc4CCc4cccc(c43)[C@@H]2C1 (stereo partly drawn),outcome,[2],inactive
same,Potency,7G8,11.2 µM (active)
same,Potency,AA1029,7.94 µM (active)
same,Potency,CP305,inactive
same,Potency,ICS,10 µM (active)
same,Potency,JCK,inactive
same,Potency,P93_24,11.2 µM (active)
N[C@H](Cc1ccc(O)c(O)c1)C(=O)O,Potency,3D7,inactive
same,Potency,AA1029,inactive
same,Potency,CP185,inactive
same,Potency,CP238,inactive
same,Potency,CP247,inactive
same,Potency,CP260,inactive
same,Potency,FAB9,inactive
same,Potency,HB3,inactive
same,Potency,ICS,inactive
same,Potency,N140,inactive
same,Potency,P93_24,inactive
same,Potency,P94_40,inactive
same,Potency,PAD,inactive
same,Potency,TAB109,inactive
COc1cc2c(cc1OC)C(c1ccccc1)CN(C)CC2 (stereo not drawn),outcome,[2],inactive
same,Potency,3D7,inactive
same,Potency,CP185,inactive
same,Potency,CP238,inactive
same,Potency,CP260,inactive
same,Potency,CP305,inactive
same,Potency,FAB9,inactive
same,Potency,HB3,inactive
same,Potency,JCK,inactive
same,Potency,N140,inactive
same,Potency,PAD,inactive
CCSC(N)=Nc1ccc(C(F)(F)F)cc1,Potency,[3],inactive
COC(=O)c1c(-c2cc(OC)c(OC)c(OC)c2)c2ccc(OCc3ccccn3)cc2c(=O)n1-c1ccc(N)cc1,Potency,[3],inactive
same,Potency,[1],inactive
CCn1c(=O)c2[nH]c(-c3ccccc3)nc2n(CC)c1=O,Potency,[3],inactive
NCCCCNS(=O)(=O)c1cccc2c(Cl)cccc12,Potency,[3],inactive
same,Potency,[1],14.1 µM (active)
CCCC(=O)NCCc1c2n(c3ccc(OC)cc13)Cc1ccccc1-2,Potency,[3],inactive
same,Potency,[1],inactive
CN1C[C@H](C(=O)N[C@]2(C)O[C@@]3(O)C4CCCN4C(=O)[C@H](Cc4ccccc4)N3C2=O)C[C@@H]2c3cccc4[nH]cc(c34)C[C@H]21 (stereo partly drawn),Potency,3D7,8.91 µM (active)
same,Potency,7G8,0.158 µM (active)
same,Potency,AA1029,3.55 µM (active)
same,Potency,CP185,7.94 µM (active)
same,Potency,CP238,5.62 µM (active)
same,Potency,CP247,7.08 µM (active)
same,Potency,CP260,2 µM (active)
same,Potency,FAB9,10 µM (active)
same,Potency,HB3,2.24 µM (active)
same,Potency,ICS,0.1 µM (active)
same,Potency,JCK,10 µM (active)
same,Potency,N140,0.891 µM (active)
same,Potency,P93_24,1.41 µM (active)
same,Potency,P94_40,3.16 µM (active)
same,Potency,PAD,0.355 µM (active)
same,Potency,TAB109,7.08 µM (active)
